# The supplement of paper PMC8728848
# About 410 targets per protein were measured; listed, in parts, are those with the strongest signals and a random draw of the rest.
# B1: UEA-I (Ulex europaeus), P22972 (protein)
# chain: SDDLSFKFKNFSQNGKDLSFQGDASVIETGVLQLNKVGNNLPDETGGIARYIAPIHIWNCNTGEVASFITSFSFFMETSANPKAATDGLTFFLAPPDSPLRRAGGYFGLFEDTKDNDSSYQTVAVEFDTIGSPVNFDDPGFPHIGIDVNRVKSINAERWNKRYGLNNVANVEIIYEASSKTLTASLTYPSDQTSISVTSIVDLKEILPEWVSVGFSGGTYIGRQATHEVLNWYFTSNLINTNS
# Assays:
# Test in all cases: glycan array binding signal (z-score within array); higher = stronger binding
# Details in all cases: glycan notation: IUPAC condensed, linker removed
# [1] = target: Gal(b1-4)GlcNAc(b1-2)Man(a1-6)[GlcNAc(b1-2)Man(a1-3)]Man(b1-4)GlcNAc(b1-4)GlcNAc
# Procedure, shortened: (§1)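 Glycan array data were curated from 3228 arrays in the Consortium for Functional Glycomics database and kept only where the protein sequence was available. Glycan names were converted to IUPAC-condensed notation, and columns mapping to the same glycan were averaged. The binding signal is a within-array Z-score, averaged across arrays of the same protein sequence at different concentrations or buffers and across linkers. Negative Z-scores can be read as non-binding.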
# [2] = target: Gal3S(b1-4)[Fuc(a1-3)]GlcNAc6S
# Procedure, shortened: as §1
# Gal6S(b1-4)Glc6S = target: Gal6S(b1-4)Glc6S
# Procedure, shortened: as §1
# [3] = target: GalNAc(a1-3)GalNAc(a1-3)Gal(a1-4)Gal(b1-4)GlcNAc
# Procedure, shortened: as §1
# [4] = target: GalNAc(b1-3)Gal(a1-6)Gal(b1-4)Glc
# Procedure, shortened: as §1
# Glc(a1-6)Glc(a1-6)Glc = target: Glc(a1-6)Glc(a1-6)Glc
# Procedure, shortened: as §1
# [5] = target: GlcNAc(b1-2)Gal(b1-3)GalNAc
# Procedure, shortened: as §1
# [6] = target: GlcNAc(b1-3)Gal(b1-4)GlcNAc(b1-2)Man(a1-3)[GlcNAc(b1-3)Gal(b1-4)GlcNAc(b1-2)Man(a1-6)]Man(b1-4)GlcNAc(b1-4)GlcNAc
# Procedure, shortened: as §1
# [7] = target: GlcNAc(b1-3)[GlcNAc(b1-6)]Gal(b1-4)GlcNAc
# Procedure, shortened: as §1
# [8] = target: GlcNAc(b1-3)[GlcNAc(b1-6)]GalNAc
# Procedure, shortened: as §1
# Kdn(a2-3)Gal(b1-3)GlcNAc = target: Kdn(a2-3)Gal(b1-3)GlcNAc
# Procedure, shortened: as §1
# [9] = target: Man(a1-2)Man(a1-2)Man(a1-3)[Man(a1-2)Man(a1-3)[Man(a1-2)Man(a1-6)]Man(a1-6)]Man(b1-4)GlcNAc(b1-4)GlcNAc
# Procedure, shortened: as §1
# [10] = target: Man(a1-2)Man(a1-3)[Man(a1-2)Man(a1-6)]Man(a1-6)[Man(a1-2)Man(a1-2)Man(a1-3)]Man
# Procedure, shortened: as §1
# [11] = target: Man(a1-3)[Man(a1-6)]Man(a1-6)[Man(a1-3)]Man
# Procedure, shortened: as §1
# [12] = target: Neu5Ac(a2-3)Gal(b1-3)GlcNAc(b1-3)Gal(b1-4)GlcNAc
# Procedure, shortened: as §1
# [13] = target: Neu5Ac(a2-3)Gal(b1-3)[Neu5Ac(a2-3)Gal(b1-4)]GlcNAc
# Procedure, shortened: as §1
# [14] = target: Neu5Ac(a2-3)Gal(b1-4)GlcNAc(b1-2)Man(a1-3)[Neu5Ac(a2-6)Gal(b1-4)GlcNAc(b1-2)Man(a1-6)]Man(b1-4)GlcNAc(b1-4)GlcNAc
# Procedure, shortened: as §1
# [15] = target: Neu5Ac(a2-3)Gal(b1-4)GlcNAc(b1-3)GalNAc
# Procedure, shortened: as §1
# [16] = target: Neu5Ac(a2-3)Gal(b1-4)GlcNAc(b1-6)GalNAc
# Procedure, shortened: as §1
# [17] = target: Neu5Ac(a2-6)Gal(b1-4)GlcNAc(b1-2)Man(a1-3)Man(b1-4)GlcNAc(b1-4)GlcNAc
# Procedure, shortened: as §1
# [18] = target: Neu5Ac(a2-6)Gal(b1-4)GlcNAc(b1-2)Man(a1-3)[Man(a1-6)]Man(b1-4)GlcNAc(b1-4)GlcNAc
# Procedure, shortened: as §1
# [19] = target: Neu5Ac(a2-6)Gal(b1-4)GlcNAc(b1-3)Gal(b1-4)GlcNAc(b1-6)[Gal(b1-3)]GalNAc
# Procedure, shortened: as §1
# [20] = target: Neu5Ac(a2-6)Gal(b1-4)GlcNAc(b1-3)GalNAc
# Procedure, shortened: as §1
# [21] = target: Neu5Ac(a2-8)Neu5Ac(a2-3)[GalNAc(b1-4)]Gal(b1-4)Glc
# Procedure, shortened: as §1
# [22] = target: Neu5Ac9Ac(a2-6)Gal(b1-4)GlcNAc
# Procedure, shortened: as §1
# [23] = target: Neu5Gc(a2-8)Neu5Gc(a2-3)Gal(b1-4)GlcNAc
# Procedure, shortened: as §1
# [24] = target: Neu5Gc(b2-6)Gal(b1-4)GlcNAc
# Procedure, shortened: as §1
binder,measurement,setting,value
B1,glycan array binding signal (z-score),[1],-0.155
same,glycan array binding signal (z-score),[2],-0.212
same,glycan array binding signal (z-score),Gal6S(b1-4)Glc6S,-0.098
same,glycan array binding signal (z-score),[3],-0.179
same,glycan array binding signal (z-score),[4],-0.21
same,glycan array binding signal (z-score),Glc(a1-6)Glc(a1-6)Glc,-0.204
same,glycan array binding signal (z-score),[5],-0.195
same,glycan array binding signal (z-score),[6],-0.128
same,glycan array binding signal (z-score),[7],-0.266
same,glycan array binding signal (z-score),[8],-0.17
same,glycan array binding signal (z-score),Kdn(a2-3)Gal(b1-3)GlcNAc,-0.222
same,glycan array binding signal (z-score),[9],-0.378
same,glycan array binding signal (z-score),[10],-0.191
same,glycan array binding signal (z-score),[11],-0.125
same,glycan array binding signal (z-score),[12],-0.274
same,glycan array binding signal (z-score),[13],-0.122
same,glycan array binding signal (z-score),[14],-0.209
same,glycan array binding signal (z-score),[15],-0.22
same,glycan array binding signal (z-score),[16],-0.243
same,glycan array binding signal (z-score),[17],-0.227
same,glycan array binding signal (z-score),[18],-0.216
same,glycan array binding signal (z-score),[19],-0.032
same,glycan array binding signal (z-score),[20],-0.148
same,glycan array binding signal (z-score),[21],-0.259
same,glycan array binding signal (z-score),[22],-0.244
same,glycan array binding signal (z-score),[23],-0.238
same,glycan array binding signal (z-score),[24],-0.1
